# Assay results taken from PubChem BioAssay (NCATS).
# Calls of active or inactive are those of the source. No rule for the calls is given here.
# Settings: Ebola virus entry assay, ratio channel
Compound,AC50,outcome
NCCNc1cccc2ccccc12,25.1 µM (active),
CCCCCCCCOc1ccccc1C(=O)Nc1ccc(C(=O)OCC[N+](C)(CC)CC)cc1,2.51 µM (active),
CCCC(C(=O)OCCN(CC)CC)(c1ccccc1)c1ccccc1,2.24 µM (active),
CCC(C(=O)OCCOCCN(CC)CC)c1ccccc1 (stereo not drawn),22.4 µM (active),
C[C@@H]1C[C@H]2[C@@H]3C[C@H](F)C4=CC(=O)C(Cl)=C[C@]4(C)[C@@]3(F)[C@@H](O)C[C@]2(C)[C@@]1(O)C(=O)CO,,inactive
CCC(=O)c1ccc2c(c1)N(CCCN(C)C)c1ccccc1S2,17.8 µM (active),
COc1cc(N)c(Cl)cc1C(=O)NC1CCN(Cc2ccccc2)CC1,,inactive
CCCCCCOC(=O)NC(=N)c1ccc(NCc2nc3cc(C(=O)N(CCC(=O)OCC)c4ccccn4)ccc3n2C)cc1,3.16 µM (active),
COc1cc(N)c(Cl)cc1C(=O)NC1CCN(CCCOc2ccc(F)cc2)CC1OC (stereo not drawn),15.8 µM (active),
CCN(CC)CCNc1ccc(CO)c2sc3ccccc3c(=O)c12,14.1 µM (active),
CCCCCN=C(N)N/N=C/c1c[nH]c2ccc(OC)cc12,3.16 µM (active),
CCN1C(=O)c2ccccc2C1Nc1ccc(OCCN2CCCCC2)cc1 (stereo not drawn),15.8 µM (active),
COc1ccc(CCN(C)CCCC(C#N)(c2cc(OC)c(OC)c(OC)c2)C(C)C)cc1OC (stereo not drawn),14.1 µM (active),
C[C@@H]1C[C@H]2[C@@H]3CCC4=CC(=O)C=C[C@]4(C)[C@@]3(Cl)[C@@H](O)C[C@]2(C)[C@@]1(OC(=O)c1ccco1)C(=O)CCl,10 µM (active),
CCN(CC)CCOCCOC(=O)C1(c2ccccc2)CCCC1,10 µM (active),
CN(C)CCCOC1(Cc2ccccc2)CCCCCC1,14.1 µM (active),
CCN(CC)CCOC(=O)C(Cc1cccc2ccccc12)CC1CCCO1 (stereo not drawn),11.2 µM (active),
O=C(Nc1ccc(Cl)cc1)Nc1ccc(Cl)c(C(F)(F)F)c1,8.91 µM (active),
OC(C#CCN1CCCC1)(c1ccccc1)c1ccccc1,,inactive

Compound,AC50,outcome
c1cc(CN2CCCCC2)cc(OCCCNc2nc3ccccc3s2)c1,12.6 µM (active),
COc1cc2c(cc1OC)-c1cc(=Nc3c(C)cc(C)cc3C)n(C)c(=O)n1CC2,15.8 µM (active),
Cc1c(C)n(Cc2ccccc2)c2ccc(C(=O)OCCN(C)C)cc12,3.16 µM (active),
CCCCN(CCCC)CCC(O)c1cc2c(Cl)cc(Cl)cc2c2cc(C(F)(F)F)ccc12 (stereo not drawn),4.47 µM (active),
CCCCCCCCCCCCCCCCCCNC(=O)OC1CCN(C(=O)OC[C@H](COC(=O)N(Cc2cccc[n+]2CC)C(=O)c2ccccc2OC)OC)CC1,,inactive
Cc1nc2n(c(=O)c1CCN1CCC(C(=O)c3ccc(F)cc3)CC1)CCS2,,inactive
CC(C)N=C(N)/N=C(\N)Nc1ccc(Cl)cc1,,inactive
O=C(CCC1CCN(Cc2ccccc2)CC1)c1ccc2c(c1)NCCCC2,7.08 µM (active),
O=C(c1ccc(F)cc1)C1CCN(CCn2c(=O)[nH]c3ccccc3c2=O)CC1,17.8 µM (active),
CCOc1ccc(Cc2nccc3cc(OCC)c(OCC)cc23)cc1OCC,,inactive
O=C(c1cc(O)c(O)c(O)c1)c1ccc(O)c(O)c1O,1.78 µM (active),
CCCCNc1c(C(=O)OCC)c(C)nc2c1cnn2CC,22.4 µM (active),
CCNC(=O)N1CCN(CCCC(c2ccc(F)cc2)c2ccc(F)cc2)CC1,11.2 µM (active),
CCN(CC)CCCC(C)Nc1c2ccc(Cl)cc2nc2ccc(OC)cc12 (stereo not drawn),25.1 µM (active),
CSc1ccc2c(c1)C(N1CCN(C)CC1)Cc1ccccc1S2 (stereo not drawn),3.16 µM (active),
CCCCOc1ccc(C(=O)CCN2CCCCC2)cc1,31.6 µM (active),
C[C@H]1[C@H]2CC[C@H]3[C@@H]4CC=C5C[C@@H](N(C)C)CC[C@]5(C)[C@H]4CC[C@]23CN1C,10 µM (active),
CN1CCCN=C1COC(=O)C(O)(c1ccccc1)C1CCCCC1 (stereo not drawn),12.6 µM (active),
CN1CCN(CCCN2c3ccccc3Sc3ccc(S(=O)(=O)N(C)C)cc32)CC1,2.24 µM (active),
